These results are taken from paper PMC4336329 (PLoS ONE, 2015).

In all, about 310,000 compounds went through this assay and about 14,000 (4.5%) showed an effect of 50% or more. The effect is printed as a negative number. The sample as a whole holds a higher share of strong results than the screen did.
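Also: peak tail current of the secondary pulse compared with the same well before compound.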

The target of this experiment is human ether-à-go-go-related gene (hERG) potassium channel (human, UniProt Q12809). The experiment can be described thus: primary screen, population patch clamp on CHO cells stably expressing hERG; higher = less effect of the substance.
Chain of human ether-à-go-go-related gene (hERG) potassium channel (Q12809 whole entry, looked up): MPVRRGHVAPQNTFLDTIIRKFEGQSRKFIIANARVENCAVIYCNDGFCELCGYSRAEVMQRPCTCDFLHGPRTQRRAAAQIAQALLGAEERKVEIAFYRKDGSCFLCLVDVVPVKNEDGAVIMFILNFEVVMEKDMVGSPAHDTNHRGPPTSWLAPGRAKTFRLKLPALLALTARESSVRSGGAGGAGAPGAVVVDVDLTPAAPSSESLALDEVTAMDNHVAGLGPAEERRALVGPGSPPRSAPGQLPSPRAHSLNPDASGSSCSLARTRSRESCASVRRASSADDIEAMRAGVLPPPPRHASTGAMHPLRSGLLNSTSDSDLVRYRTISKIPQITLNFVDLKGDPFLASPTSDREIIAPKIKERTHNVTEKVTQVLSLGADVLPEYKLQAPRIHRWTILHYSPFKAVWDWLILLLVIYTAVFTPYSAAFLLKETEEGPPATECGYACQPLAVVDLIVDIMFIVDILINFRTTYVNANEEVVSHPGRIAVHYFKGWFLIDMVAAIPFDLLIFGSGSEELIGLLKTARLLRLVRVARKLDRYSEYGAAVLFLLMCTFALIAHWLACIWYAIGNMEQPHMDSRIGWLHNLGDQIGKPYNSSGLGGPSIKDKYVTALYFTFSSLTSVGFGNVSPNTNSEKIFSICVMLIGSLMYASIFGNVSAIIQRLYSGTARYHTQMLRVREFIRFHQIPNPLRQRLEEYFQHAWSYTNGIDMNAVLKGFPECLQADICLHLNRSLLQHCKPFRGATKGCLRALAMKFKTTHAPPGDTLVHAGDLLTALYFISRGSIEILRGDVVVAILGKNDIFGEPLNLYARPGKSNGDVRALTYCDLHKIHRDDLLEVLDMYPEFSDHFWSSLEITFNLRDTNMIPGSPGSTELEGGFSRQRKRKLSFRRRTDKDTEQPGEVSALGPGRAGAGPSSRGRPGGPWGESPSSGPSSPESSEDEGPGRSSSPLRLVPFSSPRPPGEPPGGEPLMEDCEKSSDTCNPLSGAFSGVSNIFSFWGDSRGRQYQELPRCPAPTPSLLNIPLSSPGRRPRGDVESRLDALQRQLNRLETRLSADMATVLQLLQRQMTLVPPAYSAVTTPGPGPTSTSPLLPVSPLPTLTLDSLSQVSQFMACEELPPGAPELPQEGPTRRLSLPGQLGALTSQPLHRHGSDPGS
As for `O=C(Nc1cccc(C(F)(F)F)c1)Oc1ccc(Cl)c2cccnc12`, the “hERG current change (%, negative = inhibition) at 10uM” value is recorded as 9.96%.

In the case of `COc1cc(NC(=O)CCN2CCN(Cc3ccccc3)CC2)cc(OC)c1`, the “hERG current change (%, negative = inhibition) at 10uM” value was -20.1%.

On to `CN(C)C(CNC(=O)c1cccs1)c1ccco1` (centres unmarked), for which the “hERG current change (%, negative = inhibition) at 10uM” value is listed as 0.144%.

On to `Cc1c(C(=O)N2CCCCC2)c(S(=O)(=O)Nc2ccc(F)cc2F)c(C)n1C`, for which the “hERG current change (%, negative = inhibition) at 10uM” value was 21.9%.

Consider `Cc1ccc(S(=O)(=O)N(C)C)cc1NC(=O)COC(=O)CCC1CCCCC1`, for which the “hERG current change (%, negative = inhibition) at 10uM” value is on record as 2.99%.

For `CC1CN(C(=O)COC(=O)c2ccc(O)cc2)CC(C)O1` (centres unmarked), the “hERG current change (%, negative = inhibition) at 10uM” value was 17.4%.

With `COc1ccc(C2=NN(C(=O)CN3CCCCC3)C(c3ccc(C)cc3)C2)cc1` (centres unmarked), the “hERG current change (%, negative = inhibition) at 10uM” value is listed as -54.9%.

Consider `Cc1cc(C)n2nc(C(=O)N/N=C/c3ccccc3C)nc2n1`, for which the “hERG current change (%, negative = inhibition) at 10uM” value is reported as 4.85%.

On to `COC(=O)c1ccccc1NC(=O)NC1CCCCC1`, for which the “hERG current change (%, negative = inhibition) at 10uM” value is 5.86%.

Regarding `O=C(c1nn(-c2ccccc2)c(=O)c2ccccc12)N1CCN(c2ccccn2)CC1`, the “hERG current change (%, negative = inhibition) at 10uM” value is -16.5%.

For the molecule `O=C(Nc1cccc(F)c1)N1CCN(C/C=C/c2ccccc2)CC1`, the “hERG current change (%, negative = inhibition) at 10uM” value was -59%.

Regarding `OCCCNc1nc(-c2ccc(Cl)cc2)nc2ccccc12`, the “hERG current change (%, negative = inhibition) at 10uM” value was -63.1%.

Turning to `CC(NC(=O)c1cccs1)C(c1cccs1)N1CCN(Cc2ccccc2)CC1` (centres unmarked), the “hERG current change (%, negative = inhibition) at 10uM” value is reported as -72.7%.

`Cc1ccc(C)c(NC(=O)CCNS(=O)(=O)c2ccc3[nH]c(=O)oc3c2)c1`: the “hERG current change (%, negative = inhibition) at 10uM” value was found to be 11.4%.

Take `Cc1ccc(-c2nnc(SCc3ccc(C#N)cc3)n2Cc2ccco2)cc1`: the “hERG current change (%, negative = inhibition) at 10uM” value is on record as -20.6%.

In the case of `CCOc1cc(S(=O)(=O)Nc2ccc(Cl)cn2)ccc1Cl`, the “hERG current change (%, negative = inhibition) at 10uM” value came out at 5.67%.

With `Cc1cnc(C)c(N2CCN(C(=O)C3CCC(=O)N(CCc4cccc(F)c4)C3)CC2)n1` (centres unmarked), the “hERG current change (%, negative = inhibition) at 10uM” value was -53.9%.

Turning to `CC1CN(C(=O)CCC(=O)NC2CCCCC2)c2ccccc2S1` (centres unmarked), the “hERG current change (%, negative = inhibition) at 10uM” value came out at -19.5%.

For the molecule `O=C(COC(=O)C1CCN(S(=O)(=O)c2cccs2)CC1)c1ccccc1`, the “hERG current change (%, negative = inhibition) at 10uM” value is given as 20.6%.

For the molecule `CC(C)CN(C(=O)c1cccc(S(=O)(=O)N2CCCCC2)c1)C1CCS(=O)(=O)C1` (centres unmarked), the “hERG current change (%, negative = inhibition) at 10uM” value amounted to 0.956%.

Regarding `Cc1ccc(S(=O)(=O)CCC(=O)N(Cc2nnc(-c3ccc(Cl)cc3)o2)C2CC2)cc1`, the “hERG current change (%, negative = inhibition) at 10uM” value is -12.7%.

Turning to `Cn1c(=O)c2c(nc(CN3CCN(c4ccc(F)cc4)CC3)n2Cc2ccccc2F)n(C)c1=O`, the “hERG current change (%, negative = inhibition) at 10uM” value worked out at -6.93%.

As to `CC(=O)Nc1ccc(S(=O)(=O)N2CCN(c3nnnn3-c3ccccc3)CC2)cc1`, the “hERG current change (%, negative = inhibition) at 10uM” value stood at 13.1%.

As for `Cc1c(C(=O)N(CC(C)C)c2c(N)n(Cc3ccccc3)c(=O)[nH]c2=O)sc2nc3n(c(=O)c12)CCC3`, the “hERG current change (%, negative = inhibition) at 10uM” value was 7.27%.

With `N/C(=N\OC(=O)c1ccc2ccccc2c1)c1ccccn1`, the “hERG current change (%, negative = inhibition) at 10uM” value is listed as 28.3%.

Turning to `Cc1ccc(C(=O)COC(=O)c2cc(Cl)ccc2O)cc1[N+](=O)[O-]`, the “hERG current change (%, negative = inhibition) at 10uM” value is given as 10.4%.

Consider `CC(=O)N(CCC1(C(C)C)CCOC(C)(C)C1)C(C)c1cccs1` (centres unmarked), for which the “hERG current change (%, negative = inhibition) at 10uM” value is listed as -2.41%.

For the molecule `CC(Oc1ccc2ccc(=O)oc2c1)C(=O)NCCCn1ccnc1` (centres unmarked), the “hERG current change (%, negative = inhibition) at 10uM” value was 28.5%.

On to `CCOc1ccc(NS(=O)(=O)c2ccc(Cl)c(C(=O)N(C)Cc3cccnc3)c2)cc1`, for which the “hERG current change (%, negative = inhibition) at 10uM” value was -25.9%.

For the molecule `COc1ccc(NC2c3ccccc3C(=O)N2Cc2ccc3c(c2)OCO3)cc1` (centres unmarked), the “hERG current change (%, negative = inhibition) at 10uM” value was -17.7%.

Turning to `COC(=O)Cn1cnc2sc(C)c(S(=O)(=O)N3CCN(c4ccccc4OC)CC3)c2c1=O`, the “hERG current change (%, negative = inhibition) at 10uM” value is -5.55%.

In the case of `Cc1c(S(=O)(=O)c2ccccn2)c(N)n(Cc2ccccc2)c1C`, the “hERG current change (%, negative = inhibition) at 10uM” value is recorded as 0.158%.

For the molecule `N#CC1=C(N)SC(N)=C(C#N)C1CCc1ccccc1`, the “hERG current change (%, negative = inhibition) at 10uM” value is 26.4%.

Take `COCCN(C(=S)Nc1cccc(C)c1)C(C)c1cccnc1` (centres unmarked): the “hERG current change (%, negative = inhibition) at 10uM” value is recorded as -4.61%.

With `COC(=O)c1cc(NC(=O)c2c(C)noc2C)ccc1N1CCOCC1`, the “hERG current change (%, negative = inhibition) at 10uM” value stood at 17.6%.

Regarding `COc1ccc(N(C)C(=O)c2cn(CC(C)C)c(=O)c3cc(OC)c(OC)cc23)cc1`, the “hERG current change (%, negative = inhibition) at 10uM” value is listed as 8.8%.

With `CCOC(=O)Nc1ccc2c(c1)N(C(=O)N1CCN(C)CC1)c1ccccc1S2.Cl`, the “hERG current change (%, negative = inhibition) at 10uM” value was -46%.

In the case of `OCCCNc1nc(-c2ccccc2)c2cc(Cl)ccc2n1`, the “hERG current change (%, negative = inhibition) at 10uM” value is reported as 3.04%.

Regarding `O=C(Nc1cccc(F)c1)C1CCN(C(=O)c2ccc(Cl)cc2)CC1`, the “hERG current change (%, negative = inhibition) at 10uM” value came to -49.4%.

Turning to `Cc1cccc(C(=O)NCC(=O)N2CCN(S(=O)(=O)c3ccccc3)CC2)c1`, the “hERG current change (%, negative = inhibition) at 10uM” value amounted to -10.8%.

Consider `COC(=O)c1ccccc1S(=O)(=O)N1CCC(C(=O)OC(C)C(=O)Nc2ccccc2OC)CC1` (centres unmarked), for which the “hERG current change (%, negative = inhibition) at 10uM” value is given as -51.3%.
